Results on 16 compounds are retold here after PubChem BioAssay.

Assay [1] in a line: A549 cell viability effects, profiling panel, calcein-AM fluorescence, 48 h, basal (AID 1162). The following applies: higher = more signal.
The nature of assay [2]: adipocyte viability effects, profiling panel, cell-based, 3T3-L1 adipocytes, calcein-AM fluorescence, 48 h, basal (AID 1163). The following applies: 3T3-L1 adipocytes viability, higher = more signal.
Assay [3] is described as follows: HepG2 cell viability effects, profiling panel, calcein-AM fluorescence, 48 h, basal (AID 1164). The following applies: higher = more signal.
A short description of assay [4]: MM1S cell viability effects, profiling panel, calcein-AM fluorescence, 48 h, basal (AID 1165).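 Further: viability of MM1S multiple myeloma cells under basal unstimulated conditions.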 The following applies: higher = more signal.
A short description of assay [5]: basal RPMI8226 viability, no added stimulus, profiling panel, cell-based, calcein-AM fluorescence, 48 h, PK04 Diversity Set (AID 1166).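 Further: cells grown under basal conditions without added stimulus.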 The conditions noted are these: RPMI8226 myeloma viability, higher = more signal.
Assay [6] is described as follows: basal HepG2 mitochondrial membrane potential changes, profiling panel, cell-based, JC-1 fluorescence, 24 h, 100 nL compound (AID 1167). The following applies: higher = more signal.
The nature of assay [7]: basal 3T3-L1 adipocyte mitochondrial potential changes, profiling panel, cell-based, JC-1 fluorescence, 3T3-L1 adipocytes, 24 h, 100 nL compound (AID 1168). The conditions noted are these: JC-1 mitochondrial fluorescence, higher = more signal, called active from +8 up or from −8 down.
The nature of assay [8]: basal RPMI8226 mitochondrial membrane potential changes, profiling panel, cell-based, JC-1 fluorescence, 24 h, 100 nL compound (AID 1169). The following applies: RPMI8226 myeloma, JC-1 mitochondrial potential fluorescence, higher = more signal.
Assay [9] is described as follows: basal MM1S mitochondrial membrane potential changes, profiling panel, cell-based, JC-1 fluorescence, 24 h, 100 nL compound (AID 1170). The conditions noted are these: higher = more signal.
Assay [10] is described as follows: A549 lung cancer cell viability effects, profiling panel, resazurin fluorescence, 24 h, PK04 Diversity Set (AID 1171). The following applies: higher = more signal, called active from +8 up or from −8 down. In general terms: Resazurin is reduced to fluorescent resorufin, in cell work by metabolically active cells.

The source made the active and inactive calls.
Further: test concentration not given here.

`C=CC[C@@]1(C(=O)OC)N=C(c2ccc(OCCCO)cc2)O[C@@H]1c1ccccc1N=[N+]=[N-]`: the z-score was -1.28 in assay [1]; 1.02 in [2]; -0.361 in assay [3]; -0.473 in [4]; -3.03 in assay [5]; 1 in assay [6]. Moreover, the z-score was 0.645 (inactive) in assay [7], -0.983 in assay [8], 0.0955 in assay [9] and -1 (inactive) in assay [10].

Regarding `O=C(NCc1ccc(F)cc1)[C@H]1C[C@H]2C(=O)N3CCC[C@H]3C(=O)N2[C@H]1c1ccc(O)cc1`, the z-score is -0.965 in [1]; 0.625 in assay [2]; -0.647 in assay [3]; -0.896 in [4]; -0.625 in assay [5]; 0.552 in assay [6]. Further, the z-score in assay [7] was 0.811 (inactive); in assay [8], 0.207; in assay [9], -0.396; in assay [10], -0.0909 (inactive).

For `CC(C)(C)N1CC=CC23O[C@@H]4/C=C\CCCOC(=O)C4[C@H]2C(=O)N(CCCCCO)[C@@H]3C1=O` (stereo not given in full), the z-score in assay [1] is -0.373; in assay [2], 1.03; in [3], -0.927; in [4], 1.59; in assay [5], 0.382; in assay [6] it was -0.0838. Besides, the z-score in assay [7] is 0.186 (inactive); in [8], 0.116; in [9], -0.00811; in [10], -0.543 (inactive).

Turning to `COc1cc(CO)cc(I)c1O[C@H]1C=C(C(=O)NCCO)C[C@@H]2O[C@H]12`, the z-score was -0.42 in assay [1]; 0.254 in [2]; -0.697 in assay [3]; 0.264 in assay [4]; -3.2 in assay [5]; -0.873 in [6]. For the same compound, the z-score in assay [7] was -0.389 (inactive); in assay [8], -0.443; in assay [9] it was -0.52; in assay [10], -1.41 (inactive).

As for `N#Cc1ccc(NN2C(C(O)C3CC=CCC3)C=CC3C(=O)N(c4ccccc4)C(=O)C32)cc1` (stereo not given), the z-score in assay [1] was -0.726; in assay [2], -0.613; in assay [3], 0.921; in assay [4], -0.318; in [5] it was -0.265; in [6] it was -0.795. Further, the z-score was -1.14 (inactive) in [7], 0.418 in assay [8], -0.508 in assay [9] and -0.997 (inactive) in [10].

Take `C=C1C(=O)C=C2CN(C(=O)c3ccccc3)[C@@](Cc3ccc(OC)cc3)(C(=O)OC)[C@@H]12`: the z-score in [1] is -1.92; in [2], -0.033; in assay [3], -1.62; in assay [4] it was -1.73; in assay [5], -4.68; in assay [6], 0.971. Also, the z-score in [7] is -1.02 (inactive); in assay [8] it was -0.908; in assay [9], -1.74; in [10] it was -0.701 (inactive).

`COCCOC(=O)N1C(=O)[C@@]2(c3cc(C#CCNC(N)=O)ccc31)[C@H](C(=O)Nc1nc3ccccc3s1)[C@H]1C(=O)O[C@H](c3ccccc3)[C@H](c3ccccc3)N1[C@@H]2c1ccccc1OCCO`: the z-score in assay [1] was 1.01; in [2] it was 0.706; in [3], -0.0995; in assay [4], 0.223; in [5], 0.405; in assay [6] it was -2.73. Also, the z-score in assay [7] was 2.4 (inactive); in [8] it was -0.981; in assay [9], -1.64; in assay [10], -1.29 (inactive).

Consider `C#CCN1[C@@H](Cc2ccccc2)C(=O)O[C@H](Cc2ccccc2)[C@@H]1/C=C/C1CC1`, for which the z-score in assay [1] is -0.589; in assay [2], -0.488; in [3], 0.196; in assay [4], -2; in assay [5], -2.16; in assay [6], 2.46. In addition, the z-score in assay [7] is -0.693 (inactive); in [8], -0.812; in [9] it was 0.4; in [10], 3.08 (inactive).

Turning to `O=C(NC1CC1)[C@@H]1c2ccccc2C(=O)N(Cc2cc(C(F)(F)F)cc(C(F)(F)F)c2)[C@H]1c1ccc(CO)cc1`, the z-score in [1] is 1.68; in assay [2] it was 1.61; in [3], 0.289; in assay [4], 0.538; in [5], -1.32; in assay [6], 0.693. For the same compound, the z-score is -0.439 (inactive) in assay [7], 0.801 in [8], -0.687 in [9] and 0.307 (inactive) in assay [10].

As for `CC(C)=C1C(=O)C(c2ccccc2)=C2CN3C(=O)N(CCc4ccccc4)C(=O)[C@]3(C)[C@H]21`, the z-score in [1] was 0.559; in assay [2] it was -0.342; in assay [3], 0.302; in [4], -2.06; in [5], -3.46; in [6] it was 1.87. Also, the z-score was -1.43 (inactive) in assay [7], -0.879 in [8], -1.66 in [9] and -0.337 (inactive) in [10].

`O=C1C2C=CC(C(O)c3c(F)cccc3Cl)N(Nc3ccc([N+](=O)[O-])cc3)C2C(=O)N1c1ccccc1` (stereo not given): the z-score in [1] is -1; in assay [2], -0.0012; in assay [3], -0.645; in [4] it was 0.19; in [5] it was -1.09; in assay [6] it was -1.14. The z-score in assay [7] was -1.26 (inactive); in assay [8] it was -0.209; in assay [9] it was -0.542; in assay [10], 0.372 (inactive).

In the case of `CCCc1cc2c(n1CCc1ccc(Cl)cc1)C(C)C1CN(C(=O)c3ccccc3)C(C)(C(=O)OC)C21` (stereo not given), the z-score is -1.7 in [1]; 1.33 in assay [2]; -0.534 in assay [3]; -3.25 in assay [4]; -4.74 in assay [5]; 4.02 in assay [6]. Moreover, the z-score is -1 (inactive) in [7], -0.78 in assay [8], -1.19 in assay [9] and -1.94 (inactive) in assay [10].

On to `CC(C)C(=C=CC[C@H](O)c1ccccc1OCCO)C[C@H](O)COCc1ccccc1`, for which the z-score is 0.827 in assay [1]; -0.0066 in [2]; 0.245 in [3]; -2.9 in [4]; -1.15 in assay [5]; -0.0954 in [6]. Moreover, the z-score was -0.307 (inactive) in assay [7], -0.823 in assay [8], -0.662 in assay [9] and -0.0334 (inactive) in [10].

`COCCCNC(=O)[C@@H]1c2ccccc2C(=O)N(Cc2ccc(OC(F)(F)F)cc2)[C@H]1c1ccc(CO)cc1`: the z-score in assay [1] was 0.927; in assay [2] it was -0.704; in assay [3], 0.198; in assay [4], -0.0583; in assay [5] it was 0.317; in assay [6], 1.75. Besides, the z-score was -0.436 (inactive) in assay [7], -0.604 in assay [8], -0.29 in assay [9] and 0.469 (inactive) in assay [10].

Consider `COC(=O)[C@@]1(Cc2ccc(OC)cc2)[C@H]2c3cc(C(=O)N(C)C)[nH]c3C[C@H]2CN1C(=O)c1ccccc1`, for which the z-score in assay [1] was -0.974; in [2], -0.539; in assay [3] it was 0.683; in [4] it was 0.945; in assay [5], 0.184; in assay [6], 1.46. The z-score is -0.372 (inactive) in [7], -0.582 in assay [8], -0.488 in [9] and 0.145 (inactive) in [10].

In the case of `CC1CC/C=C\[C@H]2OC34C=CCN(Cn5nnc6ccccc65)C(=O)[C@H]3N(CCCCCCO)C(=O)[C@@H]4C2C(=O)O1` (stereo not given in full), the z-score in assay [1] was 0.264; in [2] it was -0.0662; in [3] it was 0.91; in assay [4] it was 1.95; in [5] it was 0.456; in assay [6], 1.63. Also, the z-score was 0.53 (inactive) in [7], 0.8 in assay [8], -0.657 in assay [9] and 0.0188 (inactive) in assay [10].
